Experimental findings from PubChem BioAssay (Tox21) are described below.

Records with an inconclusive call do not appear. Where a call stands in place of a potency, no number is given. The source made the active and inactive calls. The call rests on the fitted dose curve; in most records, active means well fitted inhibition curve with a large enough effect in the repeat runs; inconclusive means weak or mixed curves; inactive means no such curve, though single readings can be large or run the other way.
Potency means the concentration at half of the fitted maximal effect.

The target of this test is Cytochrome P450 3A4 (Homo sapiens) (UniProt P08684). Briefly: Cytochrome P450 Family 3 Subfamily A Member 4 (CYP3A4) small molecule antagonists: luciferase reporter qHTS assay (AID 1671201). Further: nearly all actives have a fitted effect of over 50% in size. The note with it: P450-Glo CYP3A4 enzyme, luciferin luminescence, 1 h; series mostly up to 115 µM. The gist of the method: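 Setup: enzyme-substrate mix, compound pin transfer, 10 min RT. Reaction: NADPH regeneration solution, 1 h RT. Readout: detection reagent stops turnover, luminescence measured after 20 min, expressed in relative luminescence units.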
Chain of Cytochrome P450 3A4 (Homo sapiens) (P08684 whole entry, looked up): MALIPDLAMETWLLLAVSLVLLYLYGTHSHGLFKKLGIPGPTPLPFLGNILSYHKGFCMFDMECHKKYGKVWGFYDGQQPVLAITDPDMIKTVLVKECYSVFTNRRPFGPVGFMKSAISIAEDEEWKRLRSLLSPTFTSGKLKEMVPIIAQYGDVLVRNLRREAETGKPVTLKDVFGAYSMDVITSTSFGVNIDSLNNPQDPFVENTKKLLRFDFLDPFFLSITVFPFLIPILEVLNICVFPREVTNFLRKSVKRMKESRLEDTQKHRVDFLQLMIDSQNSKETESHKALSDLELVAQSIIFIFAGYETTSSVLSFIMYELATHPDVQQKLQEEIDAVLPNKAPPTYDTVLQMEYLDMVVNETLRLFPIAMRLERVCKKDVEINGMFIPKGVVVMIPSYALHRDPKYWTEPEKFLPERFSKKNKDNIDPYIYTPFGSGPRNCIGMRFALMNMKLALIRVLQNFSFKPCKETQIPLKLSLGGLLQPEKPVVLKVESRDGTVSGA
As to `COC(C)(C)OC`, the Potency result was “inactive”.

Consider `O=C(O)c1cccc(Oc2ccccc2)c1`, for which the Potency result was “inactive”.

Turning to `CCc1ccc(C)cc1`, the Potency result is “inactive”.

On to `CCOC(=O)N1CCC(Nc2ccc(Cl)cc2N)CC1`, for which the Potency result is “inactive”.

As to `CCC(C)(C)C(=O)O`, the Potency entry was “inactive”.

As to `Oc1ccc2c(c1)Cc1ccccc1-2`, the Potency result was “inactive”.

For `CCN(CC)c1ccc(C(=C2C=CC(=[N+](CC)CC)C=C2)c2ccc(S(=O)(=O)O)cc2S(=O)(=O)[O-])cc1`, the Potency was 8.94 µM (active).

Take `CC(=O)c1ccc[nH]1`: the Potency result was “inactive”.

As for `CC(C)(O)c1coc(S(=O)(=O)NC(=O)Nc2c3c(cc4c2CCC4)CCC3)c1`, the Potency was 22.4 µM (active).

For `CC1CCCO1` (stereo not drawn), the Potency result is “inactive”.

`Cc1cccc2sc(N)nc12`: the Potency result is “inactive”.

Turning to `CC(C)CC(O)CC(C)C`, the Potency entry is “inactive”.

Turning to `O=C(c1ccccc1)C1CCC1`, the Potency entry was “inactive”.

`O=C1OC(=O)c2c(Br)c(Br)c(Br)c(Br)c21`: the Potency result is “inactive”.

As for `O=C(CCS)OCC(COC(=O)CCS)(COC(=O)CCS)COC(=O)CCS`, the Potency is 5.64 µM (active).

With `O=C(O)CCCc1c[nH]c2ccccc12`, the Potency result is “inactive”.

For the compound `CCCCCc1ccco1`, the Potency is 23.2 µM (active).

For the compound `CCN(CC)CCNC(=O)c1cc(Cl)c(N)cc1OC`, the Potency result was “inactive”.
